Records with an inconclusive call do not appear. The source made the active and inactive calls. Rule for the calls, unless noted: active = hit-call score of the fitted dose curve at least 0.9, where 1 is the maximum; inconclusive = response in the unintended direction; inactive = score below 0.9.
What was measured:
[1] = biological target: Cellular tumor antigen p53 (Homo sapiens) (UniProt P04637); experiment: TOX21_p53_BLA_p2_ratio: Tox21 HCT-116 p53 Agonism Beta-lactamase Assay, Ratio, Phase 2 (AID 2283592)
Procedure, shortened: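 Ratio endpoint: beta-lactamase cleavage of CCF4-AM, blue (460 nm) over green (530 nm). HCT116 reporter line; 16 h treatment, 37C; substrate 2 h RT.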

[2] = biological target: Cellular tumor antigen p53 (Homo sapiens) (UniProt P04637); experiment: TOX21_p53_BLA_p3_ratio: Tox21 HCT-116 p53 Agonism Beta-lactamase Assay, Ratio, Phase 3 (AID 2283596)
Procedure, shortened: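 Cells were seeded at 4000/well, rested 5 h at 37C, then dosed with DMSO compound solutions (217-fold dilution) for 16 h. CCF4-AM substrate was loaded for 2 h at room temperature, and the 460/530 nm emission ratio was fitted for gain of signal versus DMSO.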

[3] = TOX21_p53_BLA_p5_viability: Viability Assessment in the Tox21 HCT-116 p53 Agonism Beta-lactamase Assay, Phase 5 (AID 2283600)
Procedure, shortened: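 Luciferase-coupled ATP quantitation of cells treated for 16 h (37C, 5% CO2) with test chemicals delivered in DMSO via a 217-fold dilution; 4000 cells/well; reagent incubated 30 min at room temperature before luminescence reading.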

[4] = biological target: Cellular tumor antigen p53 (Homo sapiens) (UniProt P04637); experiment: TOX21_p53_BLA_p4_ratio: Tox21 HCT-116 p53 Agonism Beta-lactamase Assay, Ratio, Phase 4 (AID 2283601)
Procedure, shortened: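 HCT-116 p53 beta-lactamase reporter cells (4000/well) preincubated 5 h, then compound (217-fold dilution of DMSO stock) for 16 h at 37C. CCF4-AM substrate added 2 h at room temperature; 460/530 nm emission ratio fitted upward versus DMSO.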

[5] = TOX21_p53_BLA_p4_viability: Viability Assessment in the Tox21 HCT-116 p53 Agonism Beta-lactamase Assay, Phase 4 (AID 2283597);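 note: hits lower the luminescence signal meaning cytotoxicity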
Procedure, shortened: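 Cytotoxicity was inferred from loss of CellTiter-Glo luminescence. HCT116 cells had been dosed with compounds after 5 h plating, incubated 16 h at 37C and 5% CO2, and exposed to the CCF4-AM substrate for 2 h.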

[6] = biological target: Cellular tumor antigen p53 (Homo sapiens) (UniProt P04637); experiment: TOX21_p53_BLA_p5_ratio: Tox21 HCT-116 p53 Agonism Beta-lactamase Assay, Ratio, Phase 5 (AID 2283599)
Procedure, shortened: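 HCT-116 p53-bla cells (4000/well) plated 5 h, dosed with compound (217-fold DMSO dilution) for 16 h at 37 C; CCF4-AM substrate 2 h at room temperature. Activity is the 460/530 nm emission ratio (405 nm excitation), fitted in gain-of-signal direction versus DMSO.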

[7] = TOX21_PR_BLA_Followup_Agonist_viability: Viability Assessment in the Tox21 HEK293 Progesterone Receptor (PR) Agonism Beta-lactamase Follow-Up Assay (AID 2283935);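 note: signal loss means lower viability so actives are cytotoxic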
Procedure, shortened: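 Cells were plated in medium with 2% charcoal-stripped FBS and rested 6 hr. Compounds in DMSO were then added for 16 hr at 37C, followed by the FRET substrate step and CellTiter-Glo luminescence after 30 min.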

PGR (gene 5241) = PGR (gene 5241) (UniProt P06401); experiment: TOX21_PR_LUC_Followup_Antagonist: Tox21 HEK293 Progesterone Receptor (PR) Antagonism Luciferase Follow-Up Assay (AID 2283938);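 note: curve fitted upward as signal gain over DMSO baseline despite antagonist label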
Procedure, shortened: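 HEK293-PR-A-luc cells were precultured 5 days in medium with 10% charcoal-stripped FBS, seeded 3,000/well, then exposed to compounds in DMSO for 16 h at 37C. Luciferase was read by ONE-Glo luminescence after 30 min at room temperature.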

[8] = TOX21_PR_LUC_Followup_Antagonist_viability: Viability Assessment in the Tox21 HEK293 Progesterone Receptor (PR) Antagonism Luciferase Follow-Up Assay (AID 2283940)
Procedure, shortened: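 HEK293-PR-A-luc, 3,000 cells/well; 5 h at 37C/0% CO2; compound pin transfer; 16 h incubation; CellTiter-Glo ATP luminescence, signal loss = cytotoxicity.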

[9] = CCTE_Shafer_MEA_dev_firing_rate_mean: CCTE's Neural Network Formation Assay for Mean Firing Rate, Shafer Lab (AID 2284031; active = hit-call score of the fitted dose curve at least 0.9, where 1 is the maximum; inactive = score below 0.9)
Procedure, shortened: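 Steps: seed rat cortical cells (1.5 x 10^5/well) with laminin on PEI-coated MEA; dose day 0; record DIV 5/7/9/12, full media and compound exchange after DIV 5 and 9 recordings; compute well-mean firing rate AUC.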

[10] = CCTE_Shafer_MEA_dev_per_burst_spike_percent: CCTE's Neural Network Formation Assay for Percent of Spikes in a Burst, Shafer Lab (AID 2284032; active = hit-call score of the fitted dose curve at least 0.9, where 1 is the maximum; inactive = score below 0.9)
Procedure, shortened: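 Value is trapezoidal AUC over recordings on days 5, 7, 9 and 12 of the well-mean fraction of spikes falling in single-electrode bursts; rat cortical cultures exposed continuously from plating, treatment renewed DIV 5 and 9, fitted downward against DMSO.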

[11] = CCTE_Shafer_MEA_dev_active_electrodes_number: CCTE's Neural Network Formation Assay for Number of Active Electrodes, Shafer Lab (AID 2284040)
Procedure, shortened: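 Counts electrodes per well firing at least 5 spikes/min, recorded on days 5, 7, 9 and 12 in rat cortical cultures dosed continuously from plating (treatment refreshed DIV 5, 9). Value is the area under the curve over recordings, fitted downward relative to DMSO.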

[12] = CCTE_Shafer_MEA_dev_burst_rate: CCTE's Neural Network Formation Assay for Burst Rate, Shafer Lab (AID 2284042; active = hit-call score of the fitted dose curve at least 0.9, where 1 is the maximum; inactive = score below 0.9)
Procedure, shortened: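 Developmental network assay measuring how 12-day exposure of rat cortical neuron cultures alters bursting on extracellular MEA recordings. Values are AUC of well-mean burst rate across four recording days, relative to DMSO vehicle.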

[13] = CCTE_Shafer_MEA_dev_bursting_electrodes_number: CCTE's Neural Network Formation Assay for Number of Bursting Electrodes, Shafer Lab (AID 2284043)
Procedure, shortened: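 Rat cortical primary neurons, 48-well MEA, 16 electrodes/well; dosing DIV 0–12, re-dosed with full media change DIV 5, 9. Recordings DIV 5/7/9/12, AxIS adaptive spike detector; bursting electrode = ≥1 burst/2 min. AUC across days; loss of signal vs DMSO.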

[14] = CCTE_Shafer_MEA_dev_per_burst_interspike_interval: CCTE's Neural Network Formation Assay for Burst Interspike Interval, Shafer Lab (AID 2284044; active = hit-call score of the fitted dose curve at least 0.9, where 1 is the maximum; inactive = score below 0.9)
Procedure, shortened: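 Rat cortical primary cultures, 16 electrodes/well; compound from plating, renewed with full media change DIV 5 and 9. Spikes via adaptive detector; per-burst ISI well-mean over active bursting electrodes; AUC of DIV 5/7/9/12 recordings; loss-direction fit vs DMSO.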

[15] = CCTE_Shafer_MEA_dev_burst_duration_mean: CCTE's Neural Network Formation Assay for Mean Burst Duration, Shafer Lab (AID 2284045; active = hit-call score of the fitted dose curve at least 0.9, where 1 is the maximum; inactive = score below 0.9)
Procedure, shortened: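 Rat cortical cultures, 1.5 x 10^5 cells/well with laminin drop; continuous dosing days 0–12, media plus treatment refreshed DIV 5, 9. AxIS adaptive spike detection; mean single-electrode burst duration, AUC over four recordings, negative direction vs DMSO.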

[16] = CCTE_Shafer_MEA_dev_interburst_interval_mean: CCTE's Neural Network Formation Assay for Mean Interburst Interval, Shafer Lab (AID 2284046; active = hit-call score of the fitted dose curve at least 0.9, where 1 is the maximum; inactive = score below 0.9;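 note: well-mean interburst interval of bursting electrodes as AUC over four recording days; curve fitted for decrease in interburst interval relative to DMSO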)
Procedure, shortened: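 Network formation assay in primary rat cortical cultures, exposed from DIV 0 to 12. Mean interburst interval per well, integrated as AUC over four recordings.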

[17] = CCTE_Shafer_MEA_dev_inter_network_spike_interval_mean: CCTE's Neural Network Formation Assay for Mean Inter-network Spike Interval, Shafer Lab (AID 2284047; active = hit-call score of the fitted dose curve at least 0.9, where 1 is the maximum; inactive = score below 0.9)
Procedure, shortened: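 Compound was given at plating to primary rat cortical neurons and renewed with full medium changes on DIV 5 and 9. Extracellular activity was recorded on days 5, 7, 9, 12; AUC values were fitted for loss relative to DMSO control.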

[18] = CCTE_Shafer_MEA_dev_network_spike_number: CCTE's Neural Network Formation Assay for Number of Network Spikes, Shafer Lab (AID 2284048; active = hit-call score of the fitted dose curve at least 0.9, where 1 is the maximum; inactive = score below 0.9;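 note: synchronized bursts across electrodes counted on days 5 7 9 12 and integrated as AUC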)
Procedure, shortened: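 Rat cortical primary cultures on 48-well MEA (16 electrodes/well); continuous exposure DIV 0–12, full medium and treatment exchange DIV 5, 9. Readout: network spike count, AxIS adaptive detection, recordings DIV 5/7/9/12 collapsed to AUC; loss-of-signal fit, DMSO baseline.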

[19] = CCTE_Shafer_MEA_dev_network_spike_peak: CCTE's Neural Network Formation Assay for Mean Number of Electrodes in Network Spike, Shafer Lab (AID 2284049; active = hit-call score of the fitted dose curve at least 0.9, where 1 is the maximum; inactive = score below 0.9)
Procedure, shortened: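 Network-spike peak electrode count from recordings on days 5, 7, 9 and 12 was combined as trapezoidal area under the curve. Rat cortical cultures were treated continuously from plating, with compound renewed at each feed (DIV 5, 9); fits versus DMSO.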

[20] = CCTE_Shafer_MEA_dev_spike_duration_mean: CCTE's Neural Network Formation Assay for Mean Spike Duration, Shafer Lab (AID 2284051; active = hit-call score of the fitted dose curve at least 0.9, where 1 is the maximum; inactive = score below 0.9;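 note: mean network spike duration pooled as area under curve over DIV 5 to 12 recordings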)
Procedure, shortened: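 With DMSO as baseline, loss of mean network spike duration was scored from extracellular recordings of rat cortical neurons on MEA plates. Exposure spanned plating to DIV 12; the four recording days were collapsed into one AUC value.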

[21] = CCTE_Shafer_MEA_dev_network_spike_duration_std: CCTE's Neural Network Formation Assay for Standard Deviation of Network Spike Duration, Shafer Lab (AID 2284052; active = hit-call score of the fitted dose curve at least 0.9, where 1 is the maximum; inactive = score below 0.9;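 note: area under curve of spike duration SD across recording days 5 to 12; hits are decreases in network spike duration SD versus DMSO vehicle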)
Procedure, shortened: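 Developing networks of rat cortical neurons were exposed over twelve days in vitro on 48-well MEA plates. Trapezoidal AUC of recordings (DIV 5–12) was analysed for signal loss relative to DMSO vehicle.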

[22] = CCTE_Shafer_MEA_dev_per_network_spike_spike_number_mean: CCTE's Neural Network Formation Assay for Mean Number of Spikes in a Network Spike, Shafer Lab (AID 2284053; active = hit-call score of the fitted dose curve at least 0.9, where 1 is the maximum; inactive = score below 0.9)
Procedure, shortened: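 First, rat cortical cells (1.5 x 10^5/well) were seeded onto MEA wells; second, dosing began at plating and was refreshed on DIV 5 and 9; finally, network-spike spike counts across DIV 5–12 were summarized as AUC.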

[23] = CCTE_Shafer_MEA_dev_per_network_spike_spike_percent: CCTE's Neural Network Formation Assay for Percent of Spikes in a Network Spike, Shafer Lab (AID 2284054; active = hit-call score of the fitted dose curve at least 0.9, where 1 is the maximum; inactive = score below 0.9)
Procedure, shortened: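 Read-out: percent of spikes falling in a 0.05 s window at network-spike peak, from spontaneous MEA recordings on days 5, 7, 9 and 12; trapezoidal AUC; loss of signal versus DMSO. Rat cortical cultures, compound present throughout.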

[24] = CCTE_Shafer_MEA_dev_LDH: CCTE's Lactate Dehydrogenase Assay for Cytotoxicity in the Neural Network Formation Assay, Shafer Lab (AID 2284068);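 note: exposure for twelve days from plating with re-dosing on DIV 5 and 9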
Procedure, shortened: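 Developing rat cortical networks on MEA plates are exposed to compound for 12 days from plating. LDH activity is measured spectrophotometrically, with DMSO as baseline.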

[25] = CCTE_Shafer_MEA_dev_mutual_information_norm: CCTE's Neural Network Formation Assay for Mutual Information Normalization, Shafer Lab (AID 2284091; active = hit-call score of the fitted dose curve at least 0.9, where 1 is the maximum; inactive = score below 0.9)
Procedure, shortened: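 Neurons from rat cortex were seeded at 1.5 x 10^5 cells/well onto PEI-coated MEAs in a laminin drop, then exposed to compound from day 0 for twelve days. Network recordings on four days gave mutual information, summarised by AUC relative to DMSO.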

[26] = CCTE_Shafer_MEA_dev_correlation_coefficient_mean: CCTE's Neural Network Formation Assay for Mean Correlation Coefficient, Shafer Lab (AID 2284093; active = hit-call score of the fitted dose curve at least 0.9, where 1 is the maximum; inactive = score below 0.9)
Procedure, shortened: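 Extracellular firing from rat cortical networks on 48-well MEAs, DMSO-referenced, negative fitting direction. Compound present from plating to DIV12; mean pairwise correlation per well integrated over DIV5–12 recordings by trapezoidal AUC.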

Measured: outcome

Sequence of Cellular tumor antigen p53 (Homo sapiens) (P04637 whole entry, looked up): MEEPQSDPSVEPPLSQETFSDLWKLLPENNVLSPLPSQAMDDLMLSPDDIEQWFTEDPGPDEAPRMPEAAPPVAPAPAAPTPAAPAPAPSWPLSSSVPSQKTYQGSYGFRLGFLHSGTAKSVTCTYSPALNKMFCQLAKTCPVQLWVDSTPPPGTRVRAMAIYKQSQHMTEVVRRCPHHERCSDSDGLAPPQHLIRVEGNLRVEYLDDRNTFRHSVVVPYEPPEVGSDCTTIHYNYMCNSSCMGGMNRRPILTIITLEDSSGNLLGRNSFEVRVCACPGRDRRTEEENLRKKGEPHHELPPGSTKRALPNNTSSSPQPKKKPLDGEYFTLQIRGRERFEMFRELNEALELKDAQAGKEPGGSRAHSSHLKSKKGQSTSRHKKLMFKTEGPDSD
Sequence of PGR (gene 5241) (P06401 whole entry, looked up): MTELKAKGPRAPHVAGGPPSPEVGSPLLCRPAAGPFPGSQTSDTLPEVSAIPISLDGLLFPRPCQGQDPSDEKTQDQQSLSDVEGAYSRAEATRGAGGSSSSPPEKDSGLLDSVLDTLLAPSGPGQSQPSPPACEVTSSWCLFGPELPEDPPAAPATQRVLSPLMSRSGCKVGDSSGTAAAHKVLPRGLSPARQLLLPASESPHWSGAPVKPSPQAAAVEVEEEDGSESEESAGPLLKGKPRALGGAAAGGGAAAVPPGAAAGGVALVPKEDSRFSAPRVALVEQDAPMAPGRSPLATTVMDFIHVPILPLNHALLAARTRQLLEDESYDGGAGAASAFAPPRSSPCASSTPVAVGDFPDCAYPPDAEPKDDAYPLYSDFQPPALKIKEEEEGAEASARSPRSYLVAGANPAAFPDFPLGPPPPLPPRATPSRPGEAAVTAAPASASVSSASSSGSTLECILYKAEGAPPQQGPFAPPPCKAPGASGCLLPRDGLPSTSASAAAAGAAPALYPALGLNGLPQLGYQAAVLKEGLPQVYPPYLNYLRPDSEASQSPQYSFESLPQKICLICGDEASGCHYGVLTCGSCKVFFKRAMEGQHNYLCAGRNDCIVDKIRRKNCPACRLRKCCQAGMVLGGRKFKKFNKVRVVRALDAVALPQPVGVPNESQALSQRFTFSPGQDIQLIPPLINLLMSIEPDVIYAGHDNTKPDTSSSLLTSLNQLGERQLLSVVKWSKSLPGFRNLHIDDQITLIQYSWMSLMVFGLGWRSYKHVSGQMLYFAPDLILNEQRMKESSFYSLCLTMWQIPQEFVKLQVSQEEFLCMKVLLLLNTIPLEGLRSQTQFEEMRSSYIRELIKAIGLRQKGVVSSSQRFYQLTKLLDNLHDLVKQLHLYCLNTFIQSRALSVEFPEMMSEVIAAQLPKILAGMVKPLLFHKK

CC1OCCC1=O (stereo not given)
inactive: [1] | [2] | [3] | [4]

Nc1nc(N)nc(-c2cc(Cl)ccc2Cl)n1
inactive: [1] | [2] | [4]

N#CSc1ccc(N)c([N+](=O)[O-])c1
inactive: [1] | [5] | [6]

CCC(C)(Oc1ccc(C2(c3ccc(OC(C)(CC)C(=O)O)cc3)CCCCC2)cc1)C(=O)O (stereo not given)
inactive: [1] | [5] | [6]

CC(COc1ccccc1)NC(C)C(O)c1ccc(O)cc1 (stereo not given)
inactive: [1] | [2] | [4]

C[Se]CC[C@H](N)C(=O)O
inactive: [1] | [5] | [6] | [3]

CCCC(C)C
inactive: [1] | [2] | [3] | [4]

Cl/C(=C\n1cncn1)c1ccc(Cl)cc1Cl
inactive: [7] | PGR (gene 5241) | [8]

c1cc2c3c(c1)ccc1cccc(c13)C2
inactive: [9] | [10] | [11] | [12] | [13] | [14] | [15] | [16] | [17] | [18] | [19] | [20] | [21] | [22] | [23] | [24] | [25] | [26]

Reference: PubChem BioAssay (EPA / NIEHS)
